The values below come from PubChem BioAssay.

Assay [1] deals with PRMT1 (protein arginine N-methyltransferase 1). The assay can be described thus: PRMT1 binders on small-molecule microarrays, primary screen, biochemical, small-molecule microarray, 635 nm fluorescence (AID 1088).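 Note: binding of Prmt1 protein to compounds spotted on small-molecule microarray slides.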 Conditions: small-molecule microarray binding, higher = more signal.
Assay [2] in a line: yeast growth modulation, basal conditions, primary screen, YJM789 clinical isolate, OD600, 24 h (AID 1089).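 Note: growth of clinical yeast isolate S. cerevisiae YJM 789 seeded 1000 cells per well; test concentration not given here.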 Conditions: S. cerevisiae YJM789 growth, higher = more signal, called active from +8 up or from −8 down.
The nature of assay [3]: fission yeast growth modulation, primary screen, strain 972, OD600, 24 h, no modulator (AID 1090).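 Note: basal condition with compound alone and no growth modifier present; test concentration not given here.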 The note with it: S. pombe 972 growth, higher = more signal, called active from +8 up or from −8 down.
Assay [4] is described as follows: S. cerevisiae growth modulation with rapamycin, primary screen, strain BY4716, OD600, 96 h (AID 1091). Note: test concentration not given here. The note with it: higher = more signal, called active from +8 up or from −8 down.
The target of assay [5] is Torsin-1A-interacting protein 2 (Homo sapiens) (UniProt Q8NFQ8). Briefly: LULL1 binders on small-molecule microarray, primary screen, cell lysate, human LULL1 lysate, 635/667 nm fluorescence (AID 1092).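 Note: probe is lysate of COS7 cells overexpressing human LULL1; score merges per-feature 667 nm fluorescence with signal-to-noise.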 Conditions: hLULL1 lysate binding, 635 nm fluorescence, higher = more signal.
The nature of assay [6]: E. coli growth modulation, two-sided OD650, primary screen, E. coli filamentation project, strain DRC41, 24 h (AID 1093).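 Note: MC1000 strain lacking acrAB efflux and sulA so SOS filamentation is blocked; test concentration not given here.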 The note with it: OD650, 24 h, higher = more signal, called active from +8 up or from −8 down.
A short description of assay [7]: small-molecule microarray binders of probe aLefty2, primary screen, biochemical, biotinylated probe, 635/667 nm fluorescence (AID 1094).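 Note: score merges spot fluorescence near 667 nm with spot signal-to-noise ratio.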 Conditions: higher = more signal.
Assay [8] relates to Noggin (protein binding on small-molecule microarray). The assay can be described thus: Noggin binders on small-molecule microarray, primary screen, biochemical, 635/667 nm fluorescence (AID 1095).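 Note: score merges 667 nm feature fluorescence with signal to noise over triplicate slides.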 The note with it: 635 nm fluorescence, higher = more signal.
The target in assay [9] is Neurogenic locus notch homolog protein 3 (Homo sapiens) (UniProt Q9UM47). Briefly: NOTCH3 binders on small-molecule microarray, primary screen, biochemical, 635/667 nm fluorescence (AID 1096). Conditions: NOTCH3 binding, 635 nm fluorescence, higher = more signal.
Assay [10] is described as follows: small-molecule microarray binders of probe aEGFR, primary screen, biochemical, biotinylated probe, 635/667 nm fluorescence (AID 1097).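 Note: probe is a biotinylated anti-EGFR antibody binding compounds printed on slides; score combines fluorescence near 667 nm and signal to noise of each spot.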 Conditions: higher = more signal.
Assay [11] has as its system Plasmodium falciparum Sir2 (PF13_0152, Sir2A). The assay can be described thus: pfSir2 binders on small-molecule microarrays, primary screen, biochemical, small-molecule microarray, 635 nm fluorescence (AID 1098).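 Note: score merges spot fluorescence intensity with its signal-to-noise ratio.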 Conditions: small-molecule microarray binding, fluorescence 635 nm; higher = more signal.
A short description of assay [12]: small-molecule microarray binders of probe aDKK1, primary screen, biochemical, biotinylated probe, 635/667 nm fluorescence (AID 1099).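 Note: score merges 667nm spot fluorescence with signal to noise across triplicate slides; reference of the scale not given here.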 Conditions: higher = more signal.
A short description of assay [13]: small-molecule microarray binders of probe aCHRDL2, primary screen, biochemical, biotinylated probe, 635/667 nm fluorescence (AID 1100). Conditions: higher = more signal.
Assay [14] can be described thus: splicing luciferase reporter signal modulators, primary screen, spliceosome inhibition project, cell-based, HEK293, splice +/- reporter (AID 1101).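 Note: HEK293 cells carrying a splicing-competent luciferase reporter gene; test concentration not given here.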 Conditions: luminescence, 24 h, higher = more signal, called active from +8 up or from −8 down. A general note: Reporter assays use an easily measured gene product as a stand-in for the process of interest.
For assay [15], the target named is Fibroblast growth factor 10 (Homo sapiens) (UniProt O15520). Briefly: FGF10 binders on small-molecule microarrays, primary screen, biochemical, small-molecule microarray, 635 nm fluorescence (AID 1102). Conditions: FGF10 binding, fluorescence 635 nm, higher = more signal.
Assay [16] relates to glycogen synthase kinase-3 (GSK3A per assay name; protocol says GSK3B). Briefly: GSK3 binders on small-molecule microarrays, primary screen, biochemical, small-molecule microarray, 635 nm fluorescence, GSK3A (AID 1103). Note: the record names both GSK3A and GSK3B. Conditions: small-molecule microarray binding, fluorescence 635 nm; higher = more signal.
Assay [17] has as its target Epidermal growth factor receptor (Homo sapiens) (UniProt P00533). Briefly: EGFR binders on small-molecule microarrays, primary screen, biochemical, small-molecule microarray, 635 nm fluorescence (AID 1104).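 Note: score merges 667 nm emission intensity with spot signal to noise over triplicate slides.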 The note with it: EGFR binding, higher = more signal.
For assay [18], the target named is Follistatin-related protein 3 (Homo sapiens) (UniProt O95633). The assay can be described thus: FSTL3 binders on small-molecule microarrays, primary screen, biochemical, small-molecule microarray, 635 nm fluorescence (AID 1105).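 Note: score merges emission near 667 nm and signal to noise per printed spot across three slides.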 The note with it: FSTL3 binding, higher = more signal.
The target of assay [19] is Dickkopf-related protein 1 (Homo sapiens) (UniProt O94907). Briefly: DKK1 binders on small-molecule microarrays, primary screen, biochemical, small-molecule microarray, 635 nm fluorescence scan (AID 1106).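 Note: score merges emission near 667 nm with signal to noise over three replicate slides.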 The note with it: DKK1 binding, higher = more signal.
The test system of assay [20] is Inhibin beta A chain (activin A). Briefly: INHBA (activin A) binders on microarrays, primary screen, biochemical, small-molecule microarray, 635 nm fluorescence scan (AID 1107).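 Note: mouse activin A protein probed at 4.33 µg/mL on printed slides; score merges bound-protein fluorescence near 667 nm with spot signal-to-noise.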 The note with it: small-molecule microarray binding, higher = more signal.

Active and inactive are the calls of the source.

Fibroblast growth factor 10 (Homo sapiens), sequence (O15520 whole entry, looked up): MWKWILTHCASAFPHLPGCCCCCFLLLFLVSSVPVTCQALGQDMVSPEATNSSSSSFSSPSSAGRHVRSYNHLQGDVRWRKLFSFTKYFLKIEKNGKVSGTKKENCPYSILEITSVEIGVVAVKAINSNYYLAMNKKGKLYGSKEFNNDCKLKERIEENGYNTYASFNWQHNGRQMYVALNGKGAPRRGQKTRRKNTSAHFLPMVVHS
Dickkopf-related protein 1 (Homo sapiens), sequence (O94907 whole entry, looked up): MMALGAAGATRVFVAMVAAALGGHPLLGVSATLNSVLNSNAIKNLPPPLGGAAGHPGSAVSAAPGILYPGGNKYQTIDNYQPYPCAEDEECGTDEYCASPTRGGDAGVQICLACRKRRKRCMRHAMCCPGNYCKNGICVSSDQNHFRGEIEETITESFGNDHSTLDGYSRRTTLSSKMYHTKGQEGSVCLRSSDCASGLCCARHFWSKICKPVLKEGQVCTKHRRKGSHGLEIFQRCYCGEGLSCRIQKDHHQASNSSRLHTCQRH
Torsin-1A-interacting protein 2 (Homo sapiens), sequence (Q8NFQ8 whole entry, looked up): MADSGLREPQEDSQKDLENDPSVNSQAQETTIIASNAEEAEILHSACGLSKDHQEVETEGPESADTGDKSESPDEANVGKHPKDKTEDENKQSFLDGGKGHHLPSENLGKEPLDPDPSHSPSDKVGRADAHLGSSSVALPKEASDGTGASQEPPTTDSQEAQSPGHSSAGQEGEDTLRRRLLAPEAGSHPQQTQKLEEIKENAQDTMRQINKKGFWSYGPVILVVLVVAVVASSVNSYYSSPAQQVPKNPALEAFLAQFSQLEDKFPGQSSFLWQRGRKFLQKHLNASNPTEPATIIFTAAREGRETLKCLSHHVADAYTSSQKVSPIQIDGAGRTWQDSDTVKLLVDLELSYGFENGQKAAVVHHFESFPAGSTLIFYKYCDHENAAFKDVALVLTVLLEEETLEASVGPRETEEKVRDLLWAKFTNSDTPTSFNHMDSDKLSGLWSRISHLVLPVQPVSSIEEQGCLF
Epidermal growth factor receptor (Homo sapiens), sequence (P00533 whole entry, looked up): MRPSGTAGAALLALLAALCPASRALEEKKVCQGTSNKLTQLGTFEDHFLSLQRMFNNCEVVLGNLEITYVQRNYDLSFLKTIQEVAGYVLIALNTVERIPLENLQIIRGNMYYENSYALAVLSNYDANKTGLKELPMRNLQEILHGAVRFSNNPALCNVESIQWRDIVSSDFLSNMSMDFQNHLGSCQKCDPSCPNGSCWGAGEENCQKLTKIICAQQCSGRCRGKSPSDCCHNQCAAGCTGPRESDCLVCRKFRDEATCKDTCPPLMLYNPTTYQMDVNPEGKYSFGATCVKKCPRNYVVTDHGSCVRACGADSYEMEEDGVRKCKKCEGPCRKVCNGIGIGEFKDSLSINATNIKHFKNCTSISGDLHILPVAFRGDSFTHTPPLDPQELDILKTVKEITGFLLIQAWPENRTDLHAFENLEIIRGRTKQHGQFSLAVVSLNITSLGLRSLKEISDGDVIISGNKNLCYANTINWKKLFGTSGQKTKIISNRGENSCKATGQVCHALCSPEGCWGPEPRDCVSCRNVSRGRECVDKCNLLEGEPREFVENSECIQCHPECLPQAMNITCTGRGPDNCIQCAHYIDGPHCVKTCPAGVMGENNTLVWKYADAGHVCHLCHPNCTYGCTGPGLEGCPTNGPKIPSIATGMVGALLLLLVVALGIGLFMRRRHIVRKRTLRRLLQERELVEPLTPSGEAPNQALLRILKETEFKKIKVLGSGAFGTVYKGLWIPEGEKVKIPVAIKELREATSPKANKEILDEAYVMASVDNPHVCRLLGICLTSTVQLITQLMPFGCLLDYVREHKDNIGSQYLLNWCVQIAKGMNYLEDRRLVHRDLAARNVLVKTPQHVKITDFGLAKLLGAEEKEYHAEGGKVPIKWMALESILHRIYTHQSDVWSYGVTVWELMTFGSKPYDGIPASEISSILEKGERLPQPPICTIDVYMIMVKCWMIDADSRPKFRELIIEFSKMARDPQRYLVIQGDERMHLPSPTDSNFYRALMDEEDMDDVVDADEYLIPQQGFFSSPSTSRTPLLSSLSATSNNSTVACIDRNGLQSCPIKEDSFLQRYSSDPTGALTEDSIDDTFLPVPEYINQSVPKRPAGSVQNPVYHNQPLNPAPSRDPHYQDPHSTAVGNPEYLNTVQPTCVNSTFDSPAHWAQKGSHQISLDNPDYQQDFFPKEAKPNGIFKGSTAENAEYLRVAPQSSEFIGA
Follistatin-related protein 3 (Homo sapiens), sequence (O95633 whole entry, looked up): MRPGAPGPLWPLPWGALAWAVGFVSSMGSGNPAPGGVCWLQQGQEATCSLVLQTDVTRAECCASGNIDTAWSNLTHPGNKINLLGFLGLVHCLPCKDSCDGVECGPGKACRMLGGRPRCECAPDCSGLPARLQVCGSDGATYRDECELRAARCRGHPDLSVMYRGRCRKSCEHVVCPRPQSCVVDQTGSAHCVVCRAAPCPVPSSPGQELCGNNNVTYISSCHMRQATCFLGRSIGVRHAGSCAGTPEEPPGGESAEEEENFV
Neurogenic locus notch homolog protein 3 (Homo sapiens), sequence (Q9UM47 whole entry, looked up): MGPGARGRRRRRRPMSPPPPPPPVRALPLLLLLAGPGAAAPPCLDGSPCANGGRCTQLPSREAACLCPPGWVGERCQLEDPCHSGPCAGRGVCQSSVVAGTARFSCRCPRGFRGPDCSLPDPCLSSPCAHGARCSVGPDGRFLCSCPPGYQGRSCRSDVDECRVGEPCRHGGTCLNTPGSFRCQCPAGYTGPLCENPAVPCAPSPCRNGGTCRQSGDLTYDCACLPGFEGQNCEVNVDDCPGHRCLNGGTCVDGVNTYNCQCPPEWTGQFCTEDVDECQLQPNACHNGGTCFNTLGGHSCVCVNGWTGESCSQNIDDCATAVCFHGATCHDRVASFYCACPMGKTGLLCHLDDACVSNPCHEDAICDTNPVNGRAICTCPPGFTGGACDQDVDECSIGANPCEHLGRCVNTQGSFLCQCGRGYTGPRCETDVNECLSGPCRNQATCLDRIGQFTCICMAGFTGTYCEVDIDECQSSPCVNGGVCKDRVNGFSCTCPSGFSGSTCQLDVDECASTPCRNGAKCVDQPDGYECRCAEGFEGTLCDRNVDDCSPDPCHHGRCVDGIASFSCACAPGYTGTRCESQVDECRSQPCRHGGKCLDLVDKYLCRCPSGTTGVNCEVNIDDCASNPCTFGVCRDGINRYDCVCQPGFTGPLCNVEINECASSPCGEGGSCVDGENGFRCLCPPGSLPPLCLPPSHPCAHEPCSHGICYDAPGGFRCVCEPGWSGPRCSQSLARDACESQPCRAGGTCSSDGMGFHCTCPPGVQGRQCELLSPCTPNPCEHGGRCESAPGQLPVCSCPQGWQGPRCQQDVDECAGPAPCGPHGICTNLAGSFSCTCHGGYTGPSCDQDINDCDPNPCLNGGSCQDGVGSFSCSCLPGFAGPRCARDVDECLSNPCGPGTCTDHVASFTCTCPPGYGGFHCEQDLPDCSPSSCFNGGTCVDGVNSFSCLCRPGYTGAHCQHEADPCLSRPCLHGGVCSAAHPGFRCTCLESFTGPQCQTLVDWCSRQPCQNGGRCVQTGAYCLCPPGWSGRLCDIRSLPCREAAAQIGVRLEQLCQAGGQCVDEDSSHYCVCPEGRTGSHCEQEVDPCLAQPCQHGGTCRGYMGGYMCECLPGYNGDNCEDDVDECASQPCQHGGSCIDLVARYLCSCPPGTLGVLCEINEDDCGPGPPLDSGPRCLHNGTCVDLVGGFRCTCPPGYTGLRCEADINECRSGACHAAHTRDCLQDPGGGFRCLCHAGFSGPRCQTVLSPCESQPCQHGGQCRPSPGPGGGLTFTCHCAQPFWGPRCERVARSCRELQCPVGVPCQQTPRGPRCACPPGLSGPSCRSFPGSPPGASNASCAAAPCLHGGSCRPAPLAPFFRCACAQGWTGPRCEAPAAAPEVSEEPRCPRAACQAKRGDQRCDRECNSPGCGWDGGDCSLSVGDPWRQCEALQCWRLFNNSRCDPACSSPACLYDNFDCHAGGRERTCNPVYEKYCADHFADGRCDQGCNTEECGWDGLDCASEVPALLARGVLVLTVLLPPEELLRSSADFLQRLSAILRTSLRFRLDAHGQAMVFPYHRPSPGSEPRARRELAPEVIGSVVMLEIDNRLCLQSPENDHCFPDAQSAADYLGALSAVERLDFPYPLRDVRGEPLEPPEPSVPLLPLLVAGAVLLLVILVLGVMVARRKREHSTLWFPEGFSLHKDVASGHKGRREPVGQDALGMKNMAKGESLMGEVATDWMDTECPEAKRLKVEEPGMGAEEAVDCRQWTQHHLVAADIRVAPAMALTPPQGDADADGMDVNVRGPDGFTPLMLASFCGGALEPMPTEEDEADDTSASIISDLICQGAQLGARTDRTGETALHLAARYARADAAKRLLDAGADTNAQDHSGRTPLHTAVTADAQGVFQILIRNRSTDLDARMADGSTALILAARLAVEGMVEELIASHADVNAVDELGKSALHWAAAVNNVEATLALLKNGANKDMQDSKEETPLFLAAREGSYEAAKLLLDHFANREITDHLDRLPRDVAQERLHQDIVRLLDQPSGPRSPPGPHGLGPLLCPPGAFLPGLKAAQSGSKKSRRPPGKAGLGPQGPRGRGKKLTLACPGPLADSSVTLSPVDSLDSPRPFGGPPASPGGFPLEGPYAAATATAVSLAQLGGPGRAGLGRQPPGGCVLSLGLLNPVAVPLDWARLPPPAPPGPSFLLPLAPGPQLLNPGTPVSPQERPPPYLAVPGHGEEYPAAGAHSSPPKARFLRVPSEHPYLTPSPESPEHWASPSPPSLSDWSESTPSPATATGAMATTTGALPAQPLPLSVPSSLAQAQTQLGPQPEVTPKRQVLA

With `C=CCC(OC(C)=O)[C@@H]1[C@@H](N(Cc2ccc(-c3cccc(C(F)(F)F)c3)o2)C(=O)c2ccc(C)cc2)c2cc(OCCCO)ccc2N1C(=O)c1ccc2ccccc2n1` (stereo not given in full), the composite z-score in assay [1] is -0.0077; in assay [5], 0.42; in assay [7], -0.0286; in assay [8] it was 0.605; in assay [9], 0.309; in assay [10] it was -0.147. The composite z-score in [11] is 0.273; in [12] it was -0.164; in assay [13] it was 0.253; in assay [15], 0.453; in assay [16], -0.124; in assay [17], -0.0487. For the same molecule, the composite z-score was 0.483 in [18], 0.381 in assay [19] and 1.4 in assay [20]. In addition, the z-score in assay [2] was -0.269 (inactive); in assay [3] it was -0.546 (inactive); in assay [4] it was 0.28 (inactive); in [6], 1.44 (inactive); in [14], 0.168 (inactive).

With `COCCOC(=O)N1C(=O)[C@@]2(c3cc(C#Cc4ccc(OC)cc4)ccc31)[C@H](c1ccc(OCCO)cc1)N1[C@H](c3ccccc3)[C@H](c3ccccc3)OC(=O)[C@H]1[C@@H]2C(=O)N1CCc2cc(OC)c(OC)cc2C1`, the composite z-score in assay [1] was 1.56; in assay [5], 0.434; in assay [7], -0.202; in [8], 1.28; in assay [9], 1.12; in assay [10], -0.02. The composite z-score is 1.41 in assay [11]; -0.126 in [12]; -0.227 in assay [13]; 0.812 in assay [15]; 1.12 in [16]; 0.463 in assay [17]. Further, the composite z-score in assay [18] is 1.3; in assay [19] it was 0.435; in assay [20] it was 0.273. The z-score is 2.81 (inactive) in [2]; 1.39 (inactive) in assay [3]; 7.07 (inactive) in assay [4]; 1.56 (inactive) in [6]; -0.355 (inactive) in [14].

For the molecule `O=C1OCCC=C[C@H]2OC34C=CCN(CCN5CCOCC5)C(=O)[C@H]3N(CCO)C(=O)[C@@H]4C12` (stereo not given in full), the composite z-score was 0.134 in [1]; -0.114 in [5]; -0.145 in assay [7]; 0.922 in assay [8]; 0.439 in assay [9]; -0.23 in assay [10]. In addition, the composite z-score is -0.378 in assay [11]; -0.507 in [12]; -0.771 in assay [13]; 0.217 in [15]; -0.594 in assay [16]; -0.803 in assay [17]. Further, the composite z-score in assay [18] was -0.0836; in assay [19] it was 0.794; in [20] it was 0.612. Also, the z-score in assay [2] was -0.698 (inactive); in assay [3], -0.518 (inactive); in [4], -0.482 (inactive); in assay [6] it was 0.0484 (inactive); in assay [14] it was -0.197 (inactive).

For `CCCCCCC#C[Si](O[C@H](c1ccccc1)c1cn([C@H](C)c2ccccc2)nn1)(C(C)C)C(C)C`, the composite z-score is 0.789 in assay [1]; 0.828 in assay [5]; -0.211 in [7]; 0.476 in assay [8]; 0.579 in assay [9]; -0.099 in assay [10]. For the same molecule, the composite z-score in assay [11] was 0.693; in assay [12], -0.167; in assay [13], -0.365; in [15] it was 0.547; in assay [16], 0.565; in assay [17], 0.483. Moreover, the composite z-score worked out at 0.841 in assay [18], 1.25 in assay [19] and 0.327 in assay [20]. Moreover, the z-score in assay [2] is -0.285 (inactive); in assay [3], 0.994 (inactive); in [4], -0.0401 (inactive); in [6] it was 1.33 (inactive); in [14], -0.209 (inactive).

In the case of `C=C(C(=O)CC[C@H](OC(=O)c1cccnc1)c1ccccc1OCCO)C(C)C`, the composite z-score in assay [1] stood at 1.53; in assay [5], 1.58; in assay [7], 0.0692; in [8] it was 1.71; in [9] it was 0.423; in assay [10], 0.0004. For the same molecule, the composite z-score was 1.14 in assay [11]; -0.109 in assay [12]; -0.0641 in assay [13]; 1.56 in assay [15]; 0.98 in [16]; 1.25 in [17]. Besides, the figures for the composite z-score in assay [18], in assay [19] and in [20] were 1.13, 0.962 and 1.11, respectively. Further, the z-score is -2.6 (inactive) in [2]; -0.267 (inactive) in assay [3]; -0.598 (inactive) in [4]; -0.0377 (inactive) in assay [6]; 3.21 (inactive) in [14].
